Compound activity (PubChem BioAssay)
Six1-Eya2 blk: inhibitors of human Six1/Eya2 interaction | Q15475+O00167 | AlphaScreen GST-Six1/His-Eya2 binding, biochemical; hits give low values | activity change, % (no concentration beside the values) | AID 651725 | hit rate 0.56% among 360,000; in the data active = activity change below about -65%; inconclusive = mostly about -30% to -63%; also: % is scaled to controls: 0 for no effect and ±100 for the full control effect
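Six1/Eya2 binding was read as AlphaScreen signal after compounds were pinned into GST-Six1 plus His-tagged Eya2 (5X stock 250/500 nM) in pH 8.0 Tris/NaCl/TCEP buffer, beads added, then incubated 1 h, 37 C, dark.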
Gal4-VP16 FLuc: Gal4-VP16 reporter inhibition counter-screen; AID 2546; Drosophila S2 Gal4-VP16 UAS-luciferase, luminescence, 20 h; Potency, µM (doses to about 53.6 µM), for the others: at the top dose activity, negative = inhibition, actives largely listed as inhibitors; hit rate 3.5% among 310,000;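 also: Gal4-VP16 expression switched on by copper sulfate through the metallothionein promoter; potency is read from the fitted curve at half-maximal effect; % is scaled to controls: 0 for no effect and ±100 for the full control effect; nearly all actives have a fitted effect of over 50% in size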
RORg inh: inhibitors of mouse ROR gamma transcriptional activity | P51450 | Drosophila S2 Gal4-RORgamma UAS-luciferase reporter, 20 h | Potency, µM (top dose mostly 53.6 µM), inactives show at the highest dose activity change, negative = inhibition, hits mostly inhibitors | hit rate 5.4% among 310,000 | AID 2551; also: potency is read from the fitted curve at half-maximal effect; % is scaled to controls: 0 for no effect and ±100 for the full control effect; nearly all actives have a fitted effect of over 60% in size
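Drosophila Schneider cells stably carrying a metallothionein-driven Gal4 DBD–ROR gamma fusion and a UAS-Photinus luciferase reporter were exposed to compound for 1 hr, then induced with copper sulfate (700 uM final) for 20 hr at ambient temperature before luminescence reading.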
CBFb-RUNX1 inh: inhibitors of human CBF-beta and RUNX1 interaction | Q01196+Q13951 | AlphaScreen CBFb-His/RUNX1-biotin binding, biochemical | Potency, µM (doses to about 59.8 µM), for inactives: at the top dose activity, negative = inhibition, usual class: inhibitors | 230,000 tested, under 10 active | AID 1477; also: % of control where 0% means no effect
Target sequence (Q01196 whole entry, looked up): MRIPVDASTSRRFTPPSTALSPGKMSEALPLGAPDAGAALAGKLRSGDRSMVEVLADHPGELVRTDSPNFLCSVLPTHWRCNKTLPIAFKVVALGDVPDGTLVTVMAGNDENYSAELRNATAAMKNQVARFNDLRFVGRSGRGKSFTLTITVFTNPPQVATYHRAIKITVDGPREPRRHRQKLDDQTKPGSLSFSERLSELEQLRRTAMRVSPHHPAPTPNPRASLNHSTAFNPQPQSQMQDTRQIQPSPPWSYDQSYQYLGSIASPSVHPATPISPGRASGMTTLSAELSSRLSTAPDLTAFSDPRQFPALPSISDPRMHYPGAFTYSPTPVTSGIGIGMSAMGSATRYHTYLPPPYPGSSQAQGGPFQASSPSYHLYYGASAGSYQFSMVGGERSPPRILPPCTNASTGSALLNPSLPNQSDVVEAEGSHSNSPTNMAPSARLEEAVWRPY
Target sequence (Q13951 whole entry, looked up): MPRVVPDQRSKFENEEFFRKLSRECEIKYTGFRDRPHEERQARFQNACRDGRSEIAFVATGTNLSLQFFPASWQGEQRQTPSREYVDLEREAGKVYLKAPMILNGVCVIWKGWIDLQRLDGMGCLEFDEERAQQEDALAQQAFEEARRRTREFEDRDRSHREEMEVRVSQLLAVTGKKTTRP
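Interaction loss through any mechanism counts as activity. Pre-formed complex of His-CBF-beta and biotin-RUNX1 (30 nM apiece) is incubated with compound 15 min, then with 50 ng nickel and 50 ng streptavidin beads for 90 min before AlphaScreen detection.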
MBNL1 CUG block: inhibitors of human MBNL1 binding to CUG repeat RNA; Q9NR56; TR-FRET MBNL1-His/biotin-(CUG)12 binding, 665/545 ratio; Potency, µM (top dose mostly 57.5 µM), for inactives: top-dose activity change, negative = inhibition, usual class: inhibitors; hit rate 0.036% among 280,000; active = well fitted inhibition curve with a large enough effect in the signal ratio, with a control signal flat, not every such curve was filed as active; inconclusive = small, poorly fitted or top-dose-only effect, or effect the other way, or a change in a side signal; inactive = no such curve, though single readings can be large or run the other way; the % refers to the signal ratio; also: potency is read from the fitted curve at half-maximal effect; % is scaled to controls: 0 for no effect and ±100 for the full control effect
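His-tagged MBNL1 binding to biotinylated (CUG)12 RNA was measured by TR-FRET using terbium anti-His antibody (0.055 ng/ul final) and streptavidin-XL665 (5 nM final). Compounds were titrated 92 nM to 58 uM; 60 min at room temperature.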
CtBP-E1A blk: inhibitors of CtBP/E1A interaction; AlphaScreen GST-E1A/His-CtBP binding, 1536-well; hits give low values; activity change, % (test concentration not listed); hit rate 0.49% among 340,000; in the data active = activity change below about -65%; inconclusive = mostly about -30% to -63%; also: % is scaled to controls: 0 for no effect and ±100 for the full control effect
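Steps: dispense buffer (Tris pH 8.0, NaCl 300 mM, TCEP 1 mM, BSA, Tween 20); add 5X protein mix (GST-E1A, His-CtBP, 125 nM each); pin 23 nL compound; 2 h at 37 °C, dark; add 5X beads (50 ug/mL); 1 h; read.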
Starred values were filed as active, the others as inactive; [ ] = dose if it differs, or a comment. This is a sample that favours compounds with a hit; in the whole collection about 5.5% have one here. Unless noted, calls follow the shape of the dose curve; as a rule, active = well fitted curve in the direction sought with a large enough effect; inconclusive = small, poorly fitted or top-dose-only effect, or another doubt; inactive = no such curve, though single readings can be large; an effect the other way counts as inactive or inconclusive.

`N#C/C(=C/c1ccc(N2CCCCC2)o1)c1cccc(F)c1` gave Six1-Eya2 blk -11, Gal4-VP16 FLuc 10µM*, RORg inh 7.1µM*, CBFb-RUNX1 inh -4%, MBNL1 CUG block 6% and CtBP-E1A blk -10.
CC(C1CC2CCC1C2)N1CC(O)=C(c2nc3ccccc3[nH]2)C1=N (stereo unspecified) was read as Six1-Eya2 blk -22, Gal4-VP16 FLuc inconclusive, RORg inh 8.9µM*, CBFb-RUNX1 inh -3% and CtBP-E1A blk -15.
COc1ccc(C(C)=NNS(=O)(=O)c2ccc(C)cc2)cc1OC was read as Six1-Eya2 blk 9 and CtBP-E1A blk 2.
`Cc1ccc(CNC(=O)NCc2ccccc2)cc1` gave Six1-Eya2 blk 5, Gal4-VP16 FLuc 3%, RORg inh 5%, CBFb-RUNX1 inh -3% and MBNL1 CUG block -3%.
For O=C(/C=C/[C@H]1O[C@@H](n2cnc3c(NC(=O)c4ccccc4)ncnc32)[C@H](O)[C@@H]1O)NC1CCCCC1 the results were Six1-Eya2 blk 0 and CtBP-E1A blk 0.
Screening CC(=O)Nc1cc(-c2ccc(CO)cc2)cn2c(-c3cccc(C(F)(F)F)c3)cnc12 returned Six1-Eya2 blk -6 and CtBP-E1A blk -9.
Screening O=C(O)COc1ccccc1/C=N/NC(=O)c1cc(-c2ccccc2)nc2ccccc12 returned Six1-Eya2 blk -29, Gal4-VP16 FLuc 0%, RORg inh 0%, CBFb-RUNX1 inh 2%, MBNL1 CUG block inconclusive and CtBP-E1A blk -26.
`CC(=O)NCCc1nc2ccccc2[nH]1` gave Six1-Eya2 blk 0, Gal4-VP16 FLuc -19%, RORg inh -7%, CBFb-RUNX1 inh 5%, MBNL1 CUG block -11% and CtBP-E1A blk 7.
`CC(=O)Nc1ccc2c(c1)n(C)c(=O)n2C` gave Six1-Eya2 blk 4, Gal4-VP16 FLuc 0%, RORg inh -1%, CBFb-RUNX1 inh 11%, MBNL1 CUG block 1% and CtBP-E1A blk 0.
For COc1cccc(CNC(=O)[C@@H]2CCCN2)c1 the results were Six1-Eya2 blk -2 and CtBP-E1A blk 3.
Screening Cc1ccc(N=c2oc3cc(O)ccc3cc2C(N)=O)cc1 returned Six1-Eya2 blk -23, Gal4-VP16 FLuc 0.89µM*, RORg inh 0.89µM*, CBFb-RUNX1 inh 0%, MBNL1 CUG block inconclusive and CtBP-E1A blk -4.
COc1ccc(-n2cc(-c3ccc(Cl)cc3)[nH]c2=S)cc1 was read as Six1-Eya2 blk 1, Gal4-VP16 FLuc 4%, RORg inh -42% and CBFb-RUNX1 inh -1%.
Screening O=C(On1c(-c2ccccc2)nc2ccccc2c1=O)c1ccco1 returned Six1-Eya2 blk 5, Gal4-VP16 FLuc inconclusive, RORg inh 11µM*, CBFb-RUNX1 inh 0%, MBNL1 CUG block -16% and CtBP-E1A blk 1.
COc1cc(C(=O)/C=C/c2cccnc2)ccc1O was read as Six1-Eya2 blk -1, Gal4-VP16 FLuc inconclusive, RORg inh 10µM*, MBNL1 CUG block 10% and CtBP-E1A blk -13.
`O=C(NNC1=C(C(=O)C(F)(F)F)CCC1)c1ccccc1Cl` gave Six1-Eya2 blk 1, Gal4-VP16 FLuc 6.3µM*, RORg inh 5.6µM*, CBFb-RUNX1 inh 1%, MBNL1 CUG block -4% and CtBP-E1A blk -4.
`CCC(C(=O)OCC(=O)Nc1ccc2[nH]c(=O)[nH]c2c1)c1ccccc1` (stereo unspecified) gave Six1-Eya2 blk -15 and CtBP-E1A blk 2.
`COc1ccc(-c2ccc(SC)nn2)cc1` gave Six1-Eya2 blk -3, Gal4-VP16 FLuc inconclusive, RORg inh 10µM*, CBFb-RUNX1 inh 0%, MBNL1 CUG block -2% and CtBP-E1A blk 0.
